# Results from PubChem BioAssay (NCI).
# The panel holds about 83,000 compounds, 20% with a hit somewhere; the sample as a whole holds those more often.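 Percent growth is the endpoint: 0 to 100 indicates growth inhibition (40 means 60% inhibition), 0 means no net growth, and negative values indicate cell death.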 Unmarked numbers belong to inactive results. Activity calls are given as the source filed them. Rule for the calls: active = growth percent below 10; inactive = the rest.
# System: BT-549 breast
# Assay: NCI-60 one-dose screen, 48 h (100 = growth as untreated, 0 = no growth, -100 = all killed)
# Conditions: 10 µM unless noted
row,Compound,growth
1,O=S(=O)(NCCCNc1nccc(-c2c(-c3ccc(F)c(O)c3)nc3sccn23)n1)c1ccc(Cl)cc1,101%
2,Nc1ccc(S(=O)(=O)c2ccc(Cl)cc2)cc1,97.2%
3,O=C1OC(c2ccccc2)=N/C1=C\c1ccc([N+](=O)[O-])cc1,101%
4,CC(Br)C(Br)c1cc2c(cc1Br)OCO2 (stereo not drawn),100%
5,COc1ncc(-c2ccc3ncnc(Nc4cccc(Cl)c4)c3c2)cc1NS(=O)(=O)CCN1CCOCC1,-4.07% (active)
6,CCCCC[C@@H]1Cc2cc(O)c(C(=O)O)c3c2[C@H](C[C@@]2(CCCO2)O3)O1,115%
7,CC(C)C[C@H](NC(=O)[C@@H](Cc1ccccc1)n1ccc(Nc2ccccc2)cc1=O)B(O)O,-10.5% (active)
8,N#CC1=C(N)n2nc(-c3ccncc3)nc2NC1c1cccc2ccccc12 (stereo not drawn),90.1%
9,O=c1cc(C2NCCc3c2[nH]c2ccccc32)c2c(ccc3ccccc32)o1 (stereo not drawn),82%
10,CC(C)CCC[C@@H](C)[C@H]1CC[C@H]2[C@@H]3CC[C@H]4C/C(=N/O)CC[C@]4(C)[C@H]3CC[C@]12C,108%
11,COc1ccc(/C=C/C(=O)c2cccc(B(O)O)c2)cc1O,13.9%
12,O=c1oc2c([nH]c3ccc4ccccc4c32)c2ccccc12,104%
13,O=C(NCCc1c[nH]c2ccccc12)C1Cc2ccccc2CN1C(=O)c1ccco1 (stereo not drawn),102%
14,CC/C=C\C[C@H]1C/C=C2/C(=O)C(Cl)=C[C@@H]2C/C=C\CCCC(=O)O1,-75% (active)
15,C/C(=N\NC(=O)CC#N)c1cc2cc(Cl)ccc2o1,125%
16,O=C(Nc1ccc(F)cc1)c1cc([N+](=O)[O-])ccc1O,81.5%
17,CCN(CC)CCSc1c2ccc(Cl)cc2nc2ccc(OC)cc12,107%
18,O=[N+]([O-])c1ccc(S(=O)(=O)N2CCN(c3ccnc4cc(Cl)ccc34)CC2)c([N+](=O)[O-])c1,97.6%
19,O=[N+]([O-])c1c(S(=O)(=O)O)cc2cc(S(=O)(=O)O)ccc2c1[N+](=O)[O-],104%

row,Compound,growth
1,Clc1nc(Cl)c2ncn(C/C=C/Cn3cnc4c(Cl)nc(Cl)nc43)c2n1,-33.3% (active)
2,CC(C)C[C@H](NC(=O)Cn1ccc(NCc2ccccc2)cc1=O)B(O)O,3.58% (active)
3,N#Cc1ccc(NC(=O)c2ccc3cccnc3c2O)cc1,27.7%
4,CCCCCCc1nc2c(c(C)nn2-c2ccccc2)c2c1CCCCC2,113%
5,Nc1nc(N)c2nc(CNc3ccc(C(=O)CC(CCC(=O)O)C(=O)O)cc3)cnc2n1 (stereo not drawn),63.3%
6,Nc1nc(Cl)c2c(ncn2Cc2ccc(CCl)cc2)n1,6.29% (active)
7,CCOc1ccc(/C=C/C=N/NC(N)=S)cc1,57.4%
8,COc1cc(/C=C/C(=O)c2ccccc2O)ccc1OCCCOc1cc2c(cc1OC)C(=O)N1CCC[C@H]1C=N2,-4.28% (active)
9,CC(CCc1ccccc1)NC(=O)c1n[nH]c(=O)c2ccccc12 (stereo not drawn),98.9%
10,COc1cc(-c2nc(-c3nc4ccccc4[nH]3)cc3c2[nH]c2ccccc23)cc(OC)c1OC,27%
11,O=C(/C=C/CN1CCOCC1)Nc1cc2c(Nc3ccc(F)c(Cl)c3F)ncnc2cc1OCCOC(F)F,54.3%
12,COc1cc(NS(C)(=O)=O)ccc1Nc1c2ccc([N+](=O)[O-])cc2nc2c(C)cccc12,27%
13,O=S(=O)(NCCCNc1cc(-c2cn(-c3ccccc3)nc2-c2cccc(O)c2)ccn1)c1cccc2ccccc12,37.1%
14,O=c1[nH]c(-c2cn(-c3ccc(Cl)cc3)nn2)nc2ccccc12,79.6%
15,CCN(C(=O)c1cc2ccccc2[nH]1)[C@H]1CCC[C@@H](NCc2ccc(OC)cc2)C1,102%
16,COc1ccc(/C=C/C(=O)c2ccc(B(O)O)cc2)cc1O,64.8%
17,Clc1ccc2c(c1)NC1(CCSc3ccccc31)n1nccc1-2 (stereo not drawn),97.4%
18,O=C1NC(Cc2c[nH]c3ccccc23)C(=O)N1Cc1ccc(Cl)cc1 (stereo not drawn),96.3%
19,CCCCCCCCCCC/C=C\C[C@H](O)C/C=C1/C(=O)C=C[C@@H]1C/C=C\CCCC(=O)OC,-14.2% (active)

# System: MDA-MB-435 melanoma
# Assay: as above
# Conditions: 10 µM unless noted
row,Compound,growth
1,O=S(=O)(NCCCNc1nccc(-c2c(-c3ccc(F)c(O)c3)nc3sccn23)n1)c1ccc(Cl)cc1,32.5%
2,Nc1ccc(S(=O)(=O)c2ccc(Cl)cc2)cc1,121%
3,O=C1OC(c2ccccc2)=N/C1=C\c1ccc([N+](=O)[O-])cc1,106%
4,CC(C)C[C@H](NC(=O)[C@@H](Cc1ccccc1)n1ccc(Nc2ccccc2)cc1=O)B(O)O,-51.3% (active)
5,N#CC1=C(N)n2nc(-c3ccncc3)nc2NC1c1cccc2ccccc12 (stereo not drawn),88.1%
6,O=c1cc(C2NCCc3c2[nH]c2ccccc32)c2c(ccc3ccccc32)o1 (stereo not drawn),81.7%
7,CC(C)CCC[C@@H](C)[C@H]1CC[C@H]2[C@@H]3CC[C@H]4C/C(=N/O)CC[C@]4(C)[C@H]3CC[C@]12C,103%
8,O=c1oc2c([nH]c3ccc4ccccc4c32)c2ccccc12,105%
9,O=C(NCCc1c[nH]c2ccccc12)C1Cc2ccccc2CN1C(=O)c1ccco1 (stereo not drawn),116%
10,CC/C=C\C[C@H]1C/C=C2/C(=O)C(Cl)=C[C@@H]2C/C=C\CCCC(=O)O1,-74.8% (active)
11,C/C(=N\NC(=O)CC#N)c1cc2cc(Cl)ccc2o1,106%
12,O=[N+]([O-])c1ccc(S(=O)(=O)N2CCN(c3ccnc4cc(Cl)ccc34)CC2)c([N+](=O)[O-])c1,98.1%
13,O=[N+]([O-])c1c(S(=O)(=O)O)cc2cc(S(=O)(=O)O)ccc2c1[N+](=O)[O-],105%
14,Clc1nc(Cl)c2ncn(C/C=C/Cn3cnc4c(Cl)nc(Cl)nc43)c2n1,98.3%
15,CC(C)C[C@H](NC(=O)Cn1ccc(NCc2ccccc2)cc1=O)B(O)O,-62.2% (active)
16,N#Cc1ccc(NC(=O)c2ccc3cccnc3c2O)cc1,26.2%
17,CCCCCCc1nc2c(c(C)nn2-c2ccccc2)c2c1CCCCC2,116%
18,Nc1nc(N)c2nc(CNc3ccc(C(=O)CC(CCC(=O)O)C(=O)O)cc3)cnc2n1 (stereo not drawn),34.4%
19,Nc1nc(Cl)c2c(ncn2Cc2ccc(CCl)cc2)n1,95.5%
20,CCOc1ccc(/C=C/C=N/NC(N)=S)cc1,88.9%
21,COc1cc(/C=C/C(=O)c2ccccc2O)ccc1OCCCOc1cc2c(cc1OC)C(=O)N1CCC[C@H]1C=N2,-28.9% (active)
22,CC(CCc1ccccc1)NC(=O)c1n[nH]c(=O)c2ccccc12 (stereo not drawn),108%
23,COc1cc(-c2nc(-c3nc4ccccc4[nH]3)cc3c2[nH]c2ccccc23)cc(OC)c1OC,31.1%
24,O=C(/C=C/CN1CCOCC1)Nc1cc2c(Nc3ccc(F)c(Cl)c3F)ncnc2cc1OCCOC(F)F,69.1%
25,COc1cc(NS(C)(=O)=O)ccc1Nc1c2ccc([N+](=O)[O-])cc2nc2c(C)cccc12,27.2%
26,O=S(=O)(NCCCNc1cc(-c2cn(-c3ccccc3)nc2-c2cccc(O)c2)ccn1)c1cccc2ccccc12,32.8%
27,O=c1[nH]c(-c2cn(-c3ccc(Cl)cc3)nn2)nc2ccccc12,77.2%
28,CCN(C(=O)c1cc2ccccc2[nH]1)[C@H]1CCC[C@@H](NCc2ccc(OC)cc2)C1,93.1%
29,COc1ccc(/C=C/C(=O)c2ccc(B(O)O)cc2)cc1O,3.03% (active)
30,CCCCCCCCCCC/C=C\C[C@H](O)C/C=C1/C(=O)C=C[C@@H]1C/C=C\CCCC(=O)OC,-14.5% (active)
